From PubChem BioAssay (NCI) come the findings set out here.

Some test systems named below: HCT-15 colon; HT29 colon; SNB-75 CNS; SNB-19 CNS; U251 CNS; PC-3 prostate; SK-MEL-5 melanoma; UACC-62 melanoma; LOX IMVI melanoma; SK-MEL-28 melanoma; SK-MEL-2 melanoma; EKVX NSCLC; SN12C renal; TK-10 renal; ACHN renal; A498 renal; CCRF-CEM leukemia; MOLT-4 leukemia; SR leukemia.
Common to all, as to experiment: NCI-60 one-dose screen, 48 h (100 = growth as untreated, 0 = no growth, -100 = all killed)
Details in all cases: 10 µM unless noted

The panel holds about 83,000 compounds, 20% with a hit somewhere; the sample as a whole holds those more often.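 Values shown are percent growth following 48 h exposure of cells in 96-well plates to a single concentration of compound; below 10 was considered active.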 Unmarked numbers belong to inactive results. Activity calls are given as the source filed them.

For `COc1ccc2nc(-c3ccc(Cl)cc3)cc(C(=O)N3N=C(c4ccc(N)cc4)CC3c3ccccc3)c2c1` (stereo not drawn), the growth with HCT-15 colon is 26.7%; in the assay with HT29 colon, 19.6%; in the assay with SNB-75 CNS, 44.3%; with SNB-19 CNS it was 49.6%; in the assay with U251 CNS, 50.7%; in the assay on PC-3 prostate it was 35.9%. For the same molecule, the growth in the assay with SK-MEL-5 melanoma is 39.4%; in the assay with UACC-62 melanoma, 37%; in the assay on LOX IMVI melanoma, 40.4%; in the assay on SK-MEL-28 melanoma it was 61.7%; in the assay on SK-MEL-2 melanoma, 43.2%; in the assay on EKVX NSCLC, 35.6%. Besides, the growth with SN12C renal is 57.8%; in the assay with TK-10 renal, 68.1%; in the assay on ACHN renal, 52.8%; in the assay on A498 renal it was 56.9%; with CCRF-CEM leukemia it was 31.2%; in the assay on MOLT-4 leukemia, 43.2%. The growth with SR leukemia was 25.1%.
Consider `NC[C@@H]1CCN(c2cc3c(cc2F)c(=O)n(N)c(=O)n3Cc2ccc(-c3ccccc3)cc2)C1`, for which the growth in the assay with HCT-15 colon is 50.1%; with HT29 colon it was 30.4%; in the assay with SNB-75 CNS it was 77.9%; in the assay with SNB-19 CNS, 102%; in the assay on U251 CNS, 64.5%; with PC-3 prostate, 71.4%. The growth in the assay with SK-MEL-5 melanoma was 72.4%; in the assay on UACC-62 melanoma, 94.6%; in the assay on LOX IMVI melanoma it was 78.9%; with SK-MEL-28 melanoma it was 113%; with SK-MEL-2 melanoma, 94.4%; in the assay with EKVX NSCLC, 85.3%. Besides, the growth in the assay with SN12C renal is 87.3%; in the assay on TK-10 renal, 94.7%; with ACHN renal it was 95.3%; in the assay with A498 renal, 90.3%; with CCRF-CEM leukemia, 55.4%; in the assay on MOLT-4 leukemia, 50.4%. Moreover, the growth with SR leukemia was -26.7% (active).
Take `C=C(C)[C@@H]1CC[C@]2(C(=O)N3CCN(C)CC3)CC[C@]3(C)[C@H](CC[C@@H]4[C@@]5(C)C/C(=C/c6ccco6)C(=O)C(C)(C)[C@@H]5CC[C@]43C)[C@@H]12`: the growth in the assay on HCT-15 colon was 46.6%; in the assay with HT29 colon, 25.8%; with SNB-75 CNS, 68%; in the assay with SNB-19 CNS it was 80.1%; in the assay with U251 CNS it was 60.9%; in the assay on PC-3 prostate, 37.2%. Besides, the growth in the assay with SK-MEL-5 melanoma is 68.9%; in the assay with UACC-62 melanoma it was 76.1%; with LOX IMVI melanoma it was 30.1%; in the assay with SK-MEL-28 melanoma, 55.7%; in the assay on SK-MEL-2 melanoma it was 83.7%; in the assay on EKVX NSCLC, 68.2%. Further, the growth was 64.9% in the assay on SN12C renal; 98.8% in the assay on TK-10 renal; 74.7% with ACHN renal; 97.5% with A498 renal; 50.1% in the assay on CCRF-CEM leukemia; 28.6% in the assay on MOLT-4 leukemia. Besides, in the assay on SR leukemia, the growth was -21.9% (active).
With `O=c1c2ccccc2oc2ccc(OCCCCCN3CCCCCC3)cc12`, the growth was 33.1% in the assay on HCT-15 colon; 12.9% with HT29 colon; 77.1% in the assay with SNB-75 CNS; 84% in the assay on SNB-19 CNS; 60.3% in the assay with U251 CNS; 80.7% in the assay on PC-3 prostate. Besides, the growth was -35.2% (active) in the assay with SK-MEL-5 melanoma; 2.08% (active) in the assay with UACC-62 melanoma; 49.8% in the assay on LOX IMVI melanoma; 86.3% in the assay with SK-MEL-28 melanoma; 99.4% in the assay with SK-MEL-2 melanoma; 90.4% in the assay with EKVX NSCLC. The growth is 69.4% in the assay with SN12C renal; 72.2% with TK-10 renal; 103% in the assay with ACHN renal; 82.7% with A498 renal; 82.5% in the assay with CCRF-CEM leukemia; 46.7% in the assay on MOLT-4 leukemia. In addition, in the assay on SR leukemia, the growth is 46.9%.
In the case of `COc1cc(C2=NN(c3ccccc3)C(c3cccc(Nc4ccnc5cc(C(F)(F)F)ccc45)c3)C2)cc(OC)c1OC` (stereo not drawn), the growth is 78.1% in the assay on HCT-15 colon; 71% with HT29 colon; 106% in the assay on SNB-75 CNS; 92.8% in the assay on SNB-19 CNS; 95.5% in the assay with U251 CNS; 72.4% in the assay on PC-3 prostate. For the same molecule, the growth in the assay on SK-MEL-5 melanoma is 89.8%; in the assay on UACC-62 melanoma, 83.5%; with LOX IMVI melanoma, 81.9%; with SK-MEL-28 melanoma, 100%; in the assay with SK-MEL-2 melanoma it was 86.6%; in the assay with EKVX NSCLC, 85.2%. For the same molecule, the growth in the assay with SN12C renal was 97.1%; in the assay on TK-10 renal, 78.2%; in the assay on ACHN renal, 95.2%; with A498 renal, 89.9%; in the assay with CCRF-CEM leukemia it was 84.1%; with MOLT-4 leukemia, 65.3%. The growth in the assay with SR leukemia is 56.9%.
For the molecule `Cc1cc(Cl)cc(CN(Cc2ccccc2)Cc2c(O)ccc3ccccc23)c1O`, the growth in the assay on HCT-15 colon is 108%; in the assay with HT29 colon, 98.5%; in the assay with SNB-75 CNS it was 94.5%; in the assay on SNB-19 CNS, 99.9%; with U251 CNS it was 98.5%; in the assay on PC-3 prostate, 88.5%. For the same molecule, the growth was 95.1% with SK-MEL-5 melanoma; 89.3% in the assay with UACC-62 melanoma; 90.2% in the assay with LOX IMVI melanoma; 113% with SK-MEL-28 melanoma; 91% in the assay on SK-MEL-2 melanoma; 99% in the assay with EKVX NSCLC. Besides, the growth was 83.5% in the assay with SN12C renal; 110% in the assay on TK-10 renal; 102% in the assay on ACHN renal; 76.6% in the assay with A498 renal; 99.2% in the assay on CCRF-CEM leukemia; 104% with MOLT-4 leukemia. In the assay with SR leukemia, the growth was 92.9%.
Take `O=C1Nc2ccc(Cl)cc2/C1=N/c1nc(-c2ccc(Cl)cc2)cs1`: the growth in the assay on HCT-15 colon was 26.7%; with HT29 colon, -0.232% (active); in the assay with SNB-75 CNS, 26.2%; with SNB-19 CNS, 10.8%; in the assay with U251 CNS, -3.58% (active); with PC-3 prostate, 2.97% (active). The growth in the assay on SK-MEL-5 melanoma is 8.24% (active); in the assay on UACC-62 melanoma, -46.6% (active); with LOX IMVI melanoma it was -7.47% (active); in the assay on SK-MEL-28 melanoma, 16.3%; in the assay with SK-MEL-2 melanoma it was -2.56% (active); in the assay on EKVX NSCLC, 25.6%. In addition, the growth is 17.3% in the assay with SN12C renal; -15.5% (active) with TK-10 renal; 11.9% in the assay with ACHN renal; -2.57% (active) in the assay on A498 renal; 8.26% (active) with CCRF-CEM leukemia; 2.22% (active) with MOLT-4 leukemia. Further, in the assay on SR leukemia, the growth was 3.05% (active).
